In the supplement of paper PMC10849652:
The full data set covers some 7,900 targets. This sample favours those with a hit. About 0.6% of all pairs of compound and target were hits. A number with no mark means an inactive call.

Columns and labels:
Experiment in all cases: log2 fold change, soluble protein after heating vs DMSO (PISA); higher = thermal stabilisation; K562 cells, 10 uM, 30 min; active = over 0.2 and 3.5 SD of the protein, either way, in both replicates (recomputed)
[1] = compound: COC1=CC=C(C=C1)CN2C=CC3=C2C=C(C=C3)C(=O)NO
How it was run: (§1)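 Thermal stability values are relative to control samples and come from duplicates. They are expressed as log2 fold changes. For measurement, K562 cells (2×10^6 cells/mL) received 10 μM compound for 30 min, and aliquots were heated for 3 min over 48°C-58°C, pooled, and extracted at 4°C in PBS with 0.5% NP-40. Soluble protein, the supernatant after 21,000xg for 90 min, was quantified by TMTpro 16plex LC-MS/MS with equalised channel sums.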

[2] = compound: CON(C)C(=O)N1N=C(c2cc(F)ccc2F)S[C@@]1(CCCN)c1ccccc1 [filanesib]
How it was run: as §1

[3] = compound: CO[C@H]1C[C@@H]2CC[C@@H](C)[C@@](O)(O2)C(=O)C(=O)N2CCCC[C@H]2C(=O)O[C@H]([C@H](C)C[C@@H]2CC[C@H](n3cnnn3)[C@H](OC)C2)CC(=O)[C@H](C)/C=C(\C)[C@@H](O)[C@@H](OC)C(=O)[C@H](C)C[C@H](C)/C=C/C=C/C=C/1C [zotarolimus]
How it was run: as §1

[4] = compound: COc1cc(C(=O)O)ccc1NC(=O)[C@@H]1N[C@@H](CC(C)(C)C)[C@](C#N)(c2ccc(Cl)cc2F)[C@H]1c1cccc(Cl)c1F [idasanutlin]
How it was run: as §1

[5] = compound: COc1cc(Nc2ncc3c(n2)-c2ccc(Cl)cc2C(c2c(F)cccc2OC)=NC3)ccc1C(=O)O [alisertib]
How it was run: as §1

[6] = compound: COc1cc2nc(-c3cc(F)ccc3O)nc(N[C@@H]3CNC[C@H]3C(C)(C)O)c2cc1OC
How it was run: as §1

[7] = compound: COc1cc2ncnc(Nc3ccc(F)c(Cl)c3)c2cc1OCCCN1CCOCC1 [gefitinib]
How it was run: as §1

[8] = compound: COc1cccc2cc(-c3nc([C@H]4CC[C@H](C(=O)O)CC4)n4ncnc(N)c34)[nH]c12
How it was run: as §1

[9] = compound: CS(=O)(=O)CCNCc1ccc(-c2ccc3ncnc(Nc4ccc(OCc5cccc(F)c5)c(Cl)c4)c3c2)o1 [lapatinib]
How it was run: as §1

[10] = compound: CS(=O)(=O)N1CCN(Cc2cc3nc(-c4cccc5[nH]ncc45)nc(N4CCOCC4)c3s2)CC1 [pictilisib]
How it was run: as §1

[11] = compound: CS(=O)(=O)c1ccc(-c2cnc(N)c(C(=O)Nc3ccccc3)n2)cc1
How it was run: as §1

[12] = compound: C[C@@H](Oc1cc(-c2cnn(C3CCNCC3)c2)cnc1N)c1c(Cl)ccc(F)c1Cl [crizotinib]
How it was run: as §1

[13] = compound: C[C@@H]1COCCN1C2=NC(=NC(=C2)C3(CC3)S(=O)(=O)C)C4=C5C=CNC5=CC=C4
How it was run: as §1

[14] = compound: C[C@H](C1=CC=C(C=C1)C(=O)NC2=C3C=CNC3=NC=C2)N
How it was run: as §1

[15] = compound: C[C@H](Nc1ncnc2nc[nH]c12)c1cc2cccc(Cl)c2c(=O)n1-c1ccccc1 [duvelisib]
How it was run: as §1

[16] = compound: Cc1cc(Nc2cc(CN3CCOCC3)c3nc(C)c(Cc4ccc(Cl)cc4F)n3n2)n[nH]1 [gandotinib]
How it was run: as §1

[17] = compound: Cc1cc(Nc2cc(N3CCN(C)CC3)nc(Sc3ccc(NC(=O)C4CC4)cc3)n2)n[nH]1 [tozasertib]
How it was run: as §1

[18] = compound: Cc1cc(SCc2sc(-c3ccc(C(F)(F)F)cc3)nc2C)ccc1OCC(=O)O
How it was run: as §1

[19] = compound: Cc1ccc(-n2nc(C(C)(C)C)cc2NC(=O)Nc2ccc(OCCN3CCOCC3)c3ccccc23)cc1 [doramapimod]
How it was run: as §1

[20] = compound: Cc1ccc(C(=O)N(CCCN)[C@@H](c2nc3cc(Cl)ccc3c(=O)n2Cc2ccccc2)C(C)C)cc1 [ispinesib]
How it was run: as §1

Chain of UniProt P15531 (P15531 whole entry, looked up): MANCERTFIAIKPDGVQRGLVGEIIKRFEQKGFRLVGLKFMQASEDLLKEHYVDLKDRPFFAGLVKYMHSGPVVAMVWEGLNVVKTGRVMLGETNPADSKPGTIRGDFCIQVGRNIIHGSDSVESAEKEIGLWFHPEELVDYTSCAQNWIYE
Chain of UniProt O95182 (O95182 whole entry, looked up): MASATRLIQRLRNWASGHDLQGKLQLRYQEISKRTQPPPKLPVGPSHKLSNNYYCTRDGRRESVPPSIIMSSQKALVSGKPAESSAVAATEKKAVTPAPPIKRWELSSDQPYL
Chain of UniProt P43246 (P43246 whole entry, looked up): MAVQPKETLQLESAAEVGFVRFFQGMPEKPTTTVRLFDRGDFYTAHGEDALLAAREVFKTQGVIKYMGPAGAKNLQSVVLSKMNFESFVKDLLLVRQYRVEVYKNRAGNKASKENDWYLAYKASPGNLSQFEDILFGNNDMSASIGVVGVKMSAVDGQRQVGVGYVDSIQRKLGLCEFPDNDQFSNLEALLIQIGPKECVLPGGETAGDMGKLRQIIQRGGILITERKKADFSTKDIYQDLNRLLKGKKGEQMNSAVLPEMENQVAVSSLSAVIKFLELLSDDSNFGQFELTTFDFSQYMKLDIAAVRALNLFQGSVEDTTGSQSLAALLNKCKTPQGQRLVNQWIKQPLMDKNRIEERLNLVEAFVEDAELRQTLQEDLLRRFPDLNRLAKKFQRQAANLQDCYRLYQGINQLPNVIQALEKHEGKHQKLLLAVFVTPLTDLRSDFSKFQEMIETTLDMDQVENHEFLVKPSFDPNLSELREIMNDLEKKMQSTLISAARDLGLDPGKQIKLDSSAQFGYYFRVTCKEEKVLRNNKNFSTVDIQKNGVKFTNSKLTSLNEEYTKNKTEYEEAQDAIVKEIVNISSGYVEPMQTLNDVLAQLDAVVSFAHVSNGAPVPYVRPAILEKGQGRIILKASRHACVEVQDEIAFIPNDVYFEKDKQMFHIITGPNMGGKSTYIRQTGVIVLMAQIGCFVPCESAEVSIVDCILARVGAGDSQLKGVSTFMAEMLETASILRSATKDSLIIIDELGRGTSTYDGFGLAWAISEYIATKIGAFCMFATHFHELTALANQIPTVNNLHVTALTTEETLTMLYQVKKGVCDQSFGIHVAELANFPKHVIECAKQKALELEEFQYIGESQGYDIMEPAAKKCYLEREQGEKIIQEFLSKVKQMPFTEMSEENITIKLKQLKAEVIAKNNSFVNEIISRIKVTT
Chain of UniProt P52948 (P52948 whole entry, looked up): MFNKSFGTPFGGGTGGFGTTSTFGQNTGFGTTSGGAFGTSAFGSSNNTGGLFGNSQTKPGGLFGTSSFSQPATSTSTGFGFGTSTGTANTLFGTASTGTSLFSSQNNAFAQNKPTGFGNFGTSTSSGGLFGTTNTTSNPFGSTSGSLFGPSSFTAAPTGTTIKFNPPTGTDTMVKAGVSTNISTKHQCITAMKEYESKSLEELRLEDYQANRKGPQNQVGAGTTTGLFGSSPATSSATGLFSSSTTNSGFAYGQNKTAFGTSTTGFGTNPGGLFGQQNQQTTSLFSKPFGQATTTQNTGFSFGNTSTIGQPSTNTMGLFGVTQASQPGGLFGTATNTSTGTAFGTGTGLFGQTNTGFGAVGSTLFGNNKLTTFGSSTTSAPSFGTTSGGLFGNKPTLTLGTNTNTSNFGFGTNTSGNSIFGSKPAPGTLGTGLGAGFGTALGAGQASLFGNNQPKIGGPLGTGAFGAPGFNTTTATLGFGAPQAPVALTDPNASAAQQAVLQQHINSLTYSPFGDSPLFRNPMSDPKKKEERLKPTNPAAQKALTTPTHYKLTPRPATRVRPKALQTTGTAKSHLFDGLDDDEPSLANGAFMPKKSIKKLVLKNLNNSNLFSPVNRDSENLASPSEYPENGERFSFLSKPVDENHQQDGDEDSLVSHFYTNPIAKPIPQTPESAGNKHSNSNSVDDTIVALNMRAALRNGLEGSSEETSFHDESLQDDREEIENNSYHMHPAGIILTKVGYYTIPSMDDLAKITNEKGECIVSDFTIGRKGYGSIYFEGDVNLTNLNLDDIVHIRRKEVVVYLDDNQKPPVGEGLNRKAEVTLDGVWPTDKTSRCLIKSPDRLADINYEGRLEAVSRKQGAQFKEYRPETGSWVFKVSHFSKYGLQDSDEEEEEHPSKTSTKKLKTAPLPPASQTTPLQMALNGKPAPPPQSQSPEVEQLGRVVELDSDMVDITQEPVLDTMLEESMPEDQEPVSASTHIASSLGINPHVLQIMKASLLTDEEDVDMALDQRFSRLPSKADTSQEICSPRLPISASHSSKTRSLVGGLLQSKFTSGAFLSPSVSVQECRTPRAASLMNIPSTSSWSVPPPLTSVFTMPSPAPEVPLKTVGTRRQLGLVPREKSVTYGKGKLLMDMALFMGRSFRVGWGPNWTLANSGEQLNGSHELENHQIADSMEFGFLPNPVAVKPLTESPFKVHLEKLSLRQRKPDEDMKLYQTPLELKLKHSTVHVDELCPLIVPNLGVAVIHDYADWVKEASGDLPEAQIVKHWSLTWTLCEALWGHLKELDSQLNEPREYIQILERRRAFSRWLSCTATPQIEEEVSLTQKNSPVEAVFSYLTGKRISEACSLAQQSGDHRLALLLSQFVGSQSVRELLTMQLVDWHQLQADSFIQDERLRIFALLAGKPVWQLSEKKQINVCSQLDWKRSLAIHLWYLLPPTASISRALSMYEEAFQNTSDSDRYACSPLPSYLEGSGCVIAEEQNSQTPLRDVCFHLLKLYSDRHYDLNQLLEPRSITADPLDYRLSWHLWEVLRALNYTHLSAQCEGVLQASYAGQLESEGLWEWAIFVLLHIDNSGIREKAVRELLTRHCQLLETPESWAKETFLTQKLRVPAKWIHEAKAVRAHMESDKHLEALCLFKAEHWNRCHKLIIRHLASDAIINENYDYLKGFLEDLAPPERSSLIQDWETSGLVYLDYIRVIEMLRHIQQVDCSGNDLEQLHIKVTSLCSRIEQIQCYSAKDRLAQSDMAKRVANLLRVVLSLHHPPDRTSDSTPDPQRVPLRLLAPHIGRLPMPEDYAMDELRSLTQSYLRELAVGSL
Chain of UniProt Q7L1V2 (Q7L1V2 whole entry, looked up): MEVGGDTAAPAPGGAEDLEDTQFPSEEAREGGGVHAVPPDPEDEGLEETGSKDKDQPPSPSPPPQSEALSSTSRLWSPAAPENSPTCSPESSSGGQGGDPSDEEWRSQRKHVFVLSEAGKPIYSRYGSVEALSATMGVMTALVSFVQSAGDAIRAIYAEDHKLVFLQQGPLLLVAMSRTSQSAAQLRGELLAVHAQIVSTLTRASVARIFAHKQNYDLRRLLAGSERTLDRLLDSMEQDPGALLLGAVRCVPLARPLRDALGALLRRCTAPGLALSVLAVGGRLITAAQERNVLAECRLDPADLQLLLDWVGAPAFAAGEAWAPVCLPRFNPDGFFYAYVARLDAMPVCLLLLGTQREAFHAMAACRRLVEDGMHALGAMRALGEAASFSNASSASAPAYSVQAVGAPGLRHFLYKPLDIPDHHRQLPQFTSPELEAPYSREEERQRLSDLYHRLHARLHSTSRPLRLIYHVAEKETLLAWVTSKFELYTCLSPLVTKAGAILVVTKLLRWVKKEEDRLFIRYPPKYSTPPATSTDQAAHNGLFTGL
Chain of UniProt Q15102 (Q15102 whole entry, looked up): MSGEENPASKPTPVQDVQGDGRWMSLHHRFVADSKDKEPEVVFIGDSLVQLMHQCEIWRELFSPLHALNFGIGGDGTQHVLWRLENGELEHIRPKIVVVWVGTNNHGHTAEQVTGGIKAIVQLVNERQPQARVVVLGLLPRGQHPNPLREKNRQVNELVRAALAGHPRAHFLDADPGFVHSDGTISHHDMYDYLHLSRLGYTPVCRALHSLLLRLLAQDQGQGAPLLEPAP
Chain of UniProt P49116 (P49116 whole entry, looked up): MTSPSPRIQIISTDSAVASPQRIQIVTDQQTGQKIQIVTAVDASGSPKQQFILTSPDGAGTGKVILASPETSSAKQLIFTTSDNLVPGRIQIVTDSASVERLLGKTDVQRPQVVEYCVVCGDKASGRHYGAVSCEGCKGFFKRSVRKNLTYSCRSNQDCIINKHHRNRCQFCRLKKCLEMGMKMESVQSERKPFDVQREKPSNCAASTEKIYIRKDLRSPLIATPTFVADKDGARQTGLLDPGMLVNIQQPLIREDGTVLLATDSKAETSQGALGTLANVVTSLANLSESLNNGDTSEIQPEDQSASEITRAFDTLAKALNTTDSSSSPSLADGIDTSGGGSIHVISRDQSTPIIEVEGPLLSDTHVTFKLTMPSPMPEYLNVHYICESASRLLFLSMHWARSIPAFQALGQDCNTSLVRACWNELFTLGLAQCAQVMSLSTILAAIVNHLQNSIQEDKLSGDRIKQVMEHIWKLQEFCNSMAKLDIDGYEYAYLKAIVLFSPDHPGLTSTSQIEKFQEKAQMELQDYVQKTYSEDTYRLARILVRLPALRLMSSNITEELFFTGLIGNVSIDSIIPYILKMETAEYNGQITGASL

| Target | log2 fold change [1] | log2 fold change [2] | log2 fold change [3] | log2 fold change [4] | log2 fold change [5] | log2 fold change [6] | log2 fold change [7] | log2 fold change [8] | log2 fold change [9] | log2 fold change [10] | log2 fold change [11] | log2 fold change [12] | log2 fold change [13] | log2 fold change [14] | log2 fold change [15] | log2 fold change [16] | log2 fold change [17] | log2 fold change [18] | log2 fold change [19] | log2 fold change [20] |
| --- | --- | --- | --- | --- | --- | --- | --- | --- | --- | --- | --- | --- | --- | --- | --- | --- | --- | --- | --- | --- |
| NDUFA7 (UniProt O95182) | 0.003 | -0.072 | 0.005 | -0.197 | -0.042 | -0.147 | -0.178 | 0.013 | -0.002 | -0.007 | -0.004 | -0.103 | 0.02 | 0.039 | 0.012 | -0.12 | -0.101 | 0.07 | -0.041 | -0.118 |
| MYH10 isoform 3 (UniProt P35580) | 0.092 | -0.116 | 0.011 | -0.065 | -0.025 | 0.036 | -0.005 | -0.007 | -0.006 | -0.033 | -0.013 | -0.038 | 0.056 | -0.026 | 0.023 | -0.004 | -0.009 | 0.013 | 0.009 | 0.01 |
| PAFAH1B3 (UniProt Q15102) | -0.01 | -0.024 | 0.037 | -0.033 | -0.044 | 0.03 | 0.043 | 0.057 | -0.054 | 0.079 | 0.059 | 0.041 | 0.165 | -0.039 | 0.123 | -0.062 | -0.035 | 0.031 | -0.009 | 0.014 |
| MRPS25 (UniProt P82663) | 0.066 | 0.029 | 0.053 | -0.185 | -0.038 | -0.055 | 0.058 | -0.046 | 0.08 | 0.063 | -0.018 | -0.082 | -0.103 | 0.165 | 0.009 | -0.109 | 0.017 | 0.121 | -0.083 | -0.438 (active) |
| MRPS35 (UniProt P82673) | 0.018 | 0.024 | 0.051 | -0.168 | -0.04 | 0.026 | -0.054 | -0.13 | 0.022 | -0.021 | 0.004 | -0.043 | 0.016 | 0.166 | 0.016 | -0.039 | 0.032 | 0.101 | 0.005 | -0.277 (active) |
| NR2C2 isoform 2 (UniProt P49116) | 0.026 | 0.019 | 0.055 | 0.041 | -0.173 | 0.028 | -0.052 | 0.084 | -0.004 | 0.019 | 0.016 | 0.063 | 0.054 | -0.076 | 0.066 | -0.047 | 0.081 | 0.022 | 0.011 | 0.009 |
| NUP98 (UniProt P52948) | -0.003 | 0.045 | 0.009 | 0.061 | 0.007 | 0.047 | 0.026 | -0.057 | 0.02 | 0.027 | 0.031 | -0.02 | 0.007 | -0.009 | 0.007 | -0.044 | 0.04 | 0.1 | 0.022 | 0.001 |
| NCOA7 (UniProt Q8NI08) | -0.043 | -0.046 | 0.035 | -0.034 | -0.034 | 0.043 | -0.014 | 0.014 | 0.01 | -0.045 | -0.003 | -0.17 | 0.012 | -0.034 | 0.091 | -0.238 (active) | -0.052 | 0.031 | 0.082 | -0.037 |
| NOP53 (UniProt Q9NZM5) | -0.111 | 0.533 | -0.008 | 0.365 | -0.1 | 0.037 | -0.127 | -0.207 | 0.163 | -0.335 | -0.116 | 0.029 | -0.019 | 0.638 | -0.335 | 0.377 | 0.147 | -0.027 | 0.277 | 0.015 |
| NOL11 (UniProt Q9H8H0) | -0.029 | 0 | 0.005 | -0.046 | -0.017 | 0.067 | -0.008 | 0.056 | 0.005 | 0.025 | -0.036 | 0.084 | -0.017 | -0.041 | 0.073 | -0.061 | -0.01 | -0.015 | -0.005 | 0.097 |
| NME1 isoform 2 (UniProt P15531) | 0.017 | 0.007 | 0.001 | 0.022 | 0.062 | 0.021 | -0.063 | 0.141 | -0.009 | 0.666 (active) | 0.013 | 0.012 | 0.161 | 0.01 | 0.38 | -0.144 | -0.07 | 0.195 | -0.015 | 0 |
| MRPS24 (UniProt Q96EL2) | -0.153 | 0.047 | 0.088 | -0.134 | -0.104 | 0.096 | -0.056 | -0.014 | 0.047 | -0.174 | 0.014 | -0.031 | 0.192 | 0.082 | -0.009 | -0.117 | 0.048 | 0.094 | -0.028 | -0.427 (active) |
| MRPS17 (UniProt Q9Y2R5) | -0.089 | 0.038 | 0.047 | -0.254 | -0.043 | -0.025 | 0.039 | -0.016 | 0.113 | 0.035 | 0.038 | 0.034 | 0.097 | 0.076 | 0.012 | -0.06 | -0.019 | 0.166 | 0.033 | -0.345 (active) |
| MSH2 (UniProt P43246) | 0.072 | 0 | 0.057 | -0.019 | -0.018 | 0.024 | 0.007 | -0.026 | -0.021 | 0.144 | 0.057 | 0.04 | 0.056 | -0.038 | 0.08 | -0.02 | 0.072 | 0.117 | -0.067 | 0.09 |
| NEU1 (UniProt Q99519) | 0.153 | -0.107 | 0.001 | 0.015 | -0.123 | -0.05 | -0.091 | -0.073 | -0.015 | -0.113 | -0.005 | -0.365 (active) | -0.15 | 0.029 | 0.06 | -0.056 | -0.015 | -0.008 | 0.155 | -0.319 (active) |
| MON1B (UniProt Q7L1V2) | -0.012 | 0.029 | -0.008 | -0.056 | -0.136 | 0.065 | -0.012 | 0.037 | 0.055 | 0.029 | 0.006 | -0.342 (active) | 0.069 | -0.001 | -0.02 | -0.106 | -0.018 | 0.005 | 0.022 | -0.102 |
